Laboratory results published in PubChem BioAssay (NCI).
Several values for one entry are separate records, joined by “and”; a condition that tells them apart may be missing. Equal entries are not always repeated. About 79,000 compounds went through this panel and 15% of them were active in at least one assay; those are over-represented in the sample as a whole. The source holds several records for some structures; these can differ, active in one and inactive in another. Activity calls are given as the source filed them. No stated cut-off is given here; in the data, active means growth inhibition above about 70%; inactive means the rest. Where a SMILES comes first, the peptide text is derived from it.

Test: NCI Yeast Anticancer Drug Screen. Data for the sgs1 mgt1 strain (AID 161);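 further: 0% = growth of cultures given vehicle only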
Settings: S. cerevisiae sgs1 mgt1 strain, at 50.0 µM, stronger effect = higher value
Procedure, shortened: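 Read-out: growth inhibition vs vehicle controls. Cells: mutant yeast strain deficient in DNA damage repair.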

Compound | growth inhibition
CCCCCCCCCCCCCCCCCCOCC(COP(=O)([O-])OCC[N+](C)(C)C)OC (stereo not drawn) | 91.5% (active) and -31.4% (inactive)
S=c1nc[nH]c2[nH]ccc12 | -2.35% (inactive)
C=C[C@]1(C)C=C2C(O)CC3C(C)(C)CCC[C@]3(CO)C2CC1 (stereo partly drawn) | 99.5% (active)
c1ccc(-c2cnc(-c3ccc(-c4ncc(-c5ccccc5)o4)cc3)o2)cc1 | -47.8% (inactive)
Nc1ccc2c(ccc3ccc4ccccc4c32)c1 | 97.8% (active)
O/N=C(\CC(O)(C(F)(F)F)C(F)(F)F)c1cccc(Cl)c1 | 92.8% (active)
CC(=O)OC1CCC2(C)C(CCC3C4CCC(OC(C)=O)C4(C)CCC32)O1 (stereo not drawn) | 43.6% (inactive)
Cc1[nH]c2ccccc2c1C1Cc2ccccc2N1 (stereo not drawn) | 46.3% (inactive) and 81.3% (active)
COc1ccc(C2c3cc4c(cc3OC(NNC(N)=O)C2C)OCO4)cc1 (stereo not drawn) | 87.8% (active)
Oc1ccc(C(O)(c2ccccc2)c2ccccc2)cc1 | 92% (active) and 48.6% (inactive)
COc1ccc(CC(=O)c2ccc(O)cc2O)cc1 | 54.8% (inactive)
COC(=O)C#CC(=O)OC | 7.05% (inactive) and 45% (inactive)
O=C1OC2=C(c3ccccc3)CCCC2C1=O (stereo not drawn) | 93.8% (active) and -3.3% (inactive)
CC(C)C(NC(=O)C(N)CCC(=O)O)C(=O)O (stereo not drawn) (H-Glu-Val-OH; configuration not given here) | -9.35% (inactive)
CC1(C)CC(=O)C2=C(C1)OC1=C(CC(C)(C)CC1=O)C2c1ccccc1Cl (stereo not drawn) | -1.9% (inactive)
O=C(CC(=O)CC(O)(c1ccccc1)c1ccccc1)CC(=O)c1ccccc1 | 98% (active)
O=Nc1ccc(C=C2C(=O)C=CC2=O)cc1 | 99.4% (active)
C[N+]1(Cc2ccc(Cl)c(Cl)c2)CCCC1C1CCCN(Cc2ccc(Cl)c(Cl)c2)C1 (stereo not drawn) | 5.3% (inactive) and 14% (inactive)
C[C@H]1CC[C@H]([C@@H](C)[C@H]2[C@@H](O)C[C@H]3[C@@H]4CC[C@H]5C[C@@H](O)CC[C@]5(C)[C@H]4CC[C@]23C)NC1 | 92.5% (active) and 85.7% (active)
CCOP(=O)(OCC)C(C)(CC)NC(=O)C(C(F)(F)F)C(F)(F)F (stereo not drawn) | -8.75% (inactive) and -2.6% (inactive)
[N-]=[N+]=NC(=O)Nc1cccc(C(F)(F)F)c1 | 98.5% (active)
NC(C/[N+]([O-])=N/O)C(=O)O (stereo not drawn) | 36.2% (inactive) and 39.5% (inactive) and 48.1% (inactive)
NC(=O)N/N=C/c1ccc([N+](=O)[O-])o1 | 56.4% (inactive) and 48% (inactive)
